# PubChem BioAssay (NCI)
# About 79,000 compounds went through this panel and 15% of them were active in at least one assay; those are over-represented in the sample as a whole. A number with no mark means an inactive call. Calls of active or inactive are those of the source. Cut-off read from the data, not from the text of the source: active = growth inhibition above about 70%; inactive = the rest.
# What was measured:
# [1] = NCI Yeast Anticancer Drug Screen. Data for the rad50 strain (AID 155);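 note: 0% = growth of vehicle-only cultures of the same strain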; conditions: S. cerevisiae rad50 strain growth inhibition, active compounds read high
# Summary of the method: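 Compounds were tested on a yeast strain with an engineered DNA damage repair alteration; the reported value is growth inhibition normalised to vehicle treatment.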
# [2] = NCI Yeast Anticancer Drug Screen. Data for the mec2-1 strain (AID 157); conditions: S. cerevisiae mec2-1 strain, active compounds read high
# Summary of the method: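 Each compound was tested on mec2-1 yeast, a strain altered in DNA damage repair or cell cycle control. Growth inhibition is reported relative to vehicle.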
# [3] = NCI Yeast Anticancer Drug Screen. Data for the sgs1 mgt1 strain (AID 161);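 note: 0% = growth of cultures given vehicle only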; conditions: S. cerevisiae sgs1 mgt1 strain, active compounds read high
# Summary of the method: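 Test agents were incubated with a DNA-repair-mutant yeast strain. Growth was then read and compared against vehicle-treated controls.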
# [4] = NCI Yeast Anticancer Drug Screen. Data for the cln2 rad14 strain (AID 165);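 note: 0% = growth equal to vehicle treated cultures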; conditions: S. cerevisiae cln2 rad14 strain, active compounds read high
# Summary of the method: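 Test compounds were added to cln2 rad14 yeast cultures; inhibition of growth was then determined by comparison with vehicle treatment.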
# [5] = NCI Yeast Anticancer Drug Screen. Data for the bub3 strain (AID 167); conditions: S. cerevisiae bub3 mutant strain, active compounds read high
# Summary of the method: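 Growth of a checkpoint-deficient yeast mutant is measured after compound exposure. Values represent inhibition relative to vehicle.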
# [6] = NCI Yeast Anticancer Drug Screen. Data for the mlh1 rad18 strain (AID 175); conditions: S. cerevisiae mlh1 rad18 strain growth inhibition, active compounds read high
# Summary of the method: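 Inhibition values reflect reduced growth of mutant yeast versus vehicle-treated controls following compound exposure; the mutations affect DNA damage repair.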
# [7] = at 5.0 µM (retest, dose inferred, filed as 0.5)
# [8] = at 50.0 µM (retest, dose inferred, filed as 5.0)
SMILES,"growth inhibition [1, 7]","growth inhibition [1, 8]",growth inhibition ([1]; at 50.0 µM),"growth inhibition [2, 7]","growth inhibition [2, 8]",growth inhibition ([2]; at 50.0 µM),"growth inhibition [3, 7]","growth inhibition [3, 8]",growth inhibition ([3]; at 50.0 µM),"growth inhibition [4, 7]","growth inhibition [4, 8]",growth inhibition ([4]; at 50.0 µM),"growth inhibition [5, 7]","growth inhibition [5, 8]",growth inhibition ([5]; at 50.0 µM),"growth inhibition [6, 7]","growth inhibition [6, 8]",growth inhibition ([6]; at 50.0 µM)
COC(OC)(c1ccccc1)C(Br)Br,-21%,50%,85.8% (active),-18%,86% (active),93.2% (active),-24%,45%,89.3% (active),-7%,41%,90.4% (active),-25%,89% (active),90% (active),-12%,59%,84.8% (active)
CCN1C(Cl)=NS(=O)(=O)c2ccccc21,17%,36%,-24.4%,24%,43%,-3.45%,22%,39%,-8.5%,19%,32%,-4%,19%,53%,-0.05%,25%,46%,21.2%
Nc1cc(Cl)c(I)cc1Cl,7%,98% (active),74.5% (active),-15%,99% (active),15.8%,-1%,100% (active),50.1%,-7%,97% (active),32.3%,-8%,99% (active),69.2%,34%,99% (active),86.8% (active)
c1cc2c3c(c1)[I+]c1cccc(c1-3)[I+]2,51%,67%,69.8%,34%,58%,27.1%,53%,80% (active),65.9%,24%,40%,45%,39%,31%,36.3%,64%,88% (active),55.9%
O=C(CCc1c[nH]c2ccccc12)c1ccccc1O,2%,5%,17.5%,-1%,14%,22.1%,5%,16%,59.3%,-13%,-18%,-21.4%,2%,14%,73.8% (active),-5%,12%,43.4%
O=C(Cn1nnc2ccccc21)N1CCN(c2ccccc2)CC1,-2%,3%,32.8%,4%,3%,33.8%,-1%,5%,-2.35%,-6%,3%,43.8%,-1%,1%,14.9%,-3%,3%,-7.75%
CC(C)C(=O)c1ccc([N+](=O)[O-])o1,2%,97% (active),98.8% (active),11%,97% (active),99% (active),8%,96% (active),97.7% (active),-3%,99% (active),97.3% (active),1%,97% (active),99.1% (active),6%,98% (active),98.5% (active)
Cc1ccnc2sc3ccccc3c(=O)c12,15%,96% (active),86.8% (active),14%,93% (active),82.5% (active),4%,92% (active),80.6% (active),4%,76% (active),68.5%,6%,92% (active),83.5% (active),11%,95% (active),83.9% (active)
CCCCCCCOC(=O)c1cc2cc(C(CC)C(CC)c3ccc(O)cc3)ccc2oc1=O (stereo not given),23%,47%,83.1% (active),37%,23%,91.3% (active),47%,65%,82% (active),30%,74% (active),87.4% (active),11%,45%,68.9%,41%,57%,88.9% (active)
O=[N+]([O-])c1ccccc1C1CN=NN1c1ccccc1 (stereo not given),-9%,47%,-0.9%,-2%,25%,17.9%,-1%,33%,38.2%,-14%,32%,-11.3%,-3%,61%,85.5% (active),0%,37%,24.9%
